# Source: PubChem
# VDR inhibitor: Inhibitors of the vitamin D receptor (VDR): qHTS; Vitamin D3 receptor (Homo sapiens), P11473; VDR-SRC2-3 peptide fluorescence polarization, 2 h; Potency, µM, without a hit: max response, negative = inhibition, most hits filed as inhibitors; actives 0.93% (n = 400,000); also: % is scaled to controls: 0 for no effect and ±100 for the full control effect
# Target sequence (P11473 whole entry, looked up): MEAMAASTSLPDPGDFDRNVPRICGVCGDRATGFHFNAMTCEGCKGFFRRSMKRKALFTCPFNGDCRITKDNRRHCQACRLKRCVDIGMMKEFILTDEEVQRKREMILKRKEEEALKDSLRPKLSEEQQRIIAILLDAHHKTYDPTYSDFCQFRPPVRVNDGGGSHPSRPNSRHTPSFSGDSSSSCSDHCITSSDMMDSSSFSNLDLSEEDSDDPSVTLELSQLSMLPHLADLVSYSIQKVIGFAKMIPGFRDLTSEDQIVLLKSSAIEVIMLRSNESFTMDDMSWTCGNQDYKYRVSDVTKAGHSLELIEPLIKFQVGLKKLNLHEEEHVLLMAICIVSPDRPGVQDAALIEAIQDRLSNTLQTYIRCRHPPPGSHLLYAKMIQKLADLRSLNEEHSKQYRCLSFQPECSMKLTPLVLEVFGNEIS
#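 Fluorescence polarization assay measuring small-molecule disruption of VDR binding to the coregulator peptide SRC2-3. Compounds were pin-transferred (23 nl) into the reagent mix and incubated 2 h at room temperature before reading.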
# JMJD2A Tudor: qHTS Assay for Inhibitors of JMJD2A-Tudor Domain; actives 4.4% (n = 390,000); Lysine-specific demethylase 4A (Homo sapiens), O75164; AID 504339, 2011; Potency, µM (top dose mostly 114 µM), for the others: at the top dose activity change, negative = inhibition, hits mostly inhibitors; AlphaScreen JMJD2A-Tudor / H3K4me3 peptide binding; also: % is scaled to controls: 0 for no effect and ±100 for the full control effect; nearly all actives have a fitted effect of over 50% in size
# BAZ2B inh: qHTS Assay for Inhibitors of BAZ2B | Bromodomain adjacent to zinc finger domain protein 2B (Homo sapiens), Q9UIF8 | AlphaScreen BAZ2B-H3K14Ac peptide displacement | Potency, µM (top dose mostly 114 µM), for inactives: at the highest dose activity change, negative = inhibition, most hits filed as inhibitors | actives 4.4% (n = 360,000) | AID 504333, 2011; also: % is scaled to controls: 0 for no effect and ±100 for the full control effect; nearly all actives have a fitted effect of over 60% in size
#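 BAZ2B 50 nM plus b-H3(5-23)K14Ac 50 nM, PBS pH 7.4/0.01% Tween-20, 30 min RT; compound added (max 110 uM), 30 min RT; streptavidin donor/Ni-chelate acceptor beads 10 ug/mL final, 20 min dark; AlphaScreen read.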
# L3MBTL1 block: qHTS Assay for the Inhibitors of L3MBTL1 | Lethal(3)malignant brain tumor-like protein 1 (Homo sapiens), Q9Y468 | AlphaScreen L3MBTL1–H3K9me1 peptide binding | Potency, µM (top dose mostly 57.1 µM), for inactives: at the highest dose activity, negative = inhibition, actives largely listed as inhibitors | actives 0.66% (n = 230,000); also: % is scaled to controls: 0 for no effect and ±100 for the full control effect; nearly all actives have a fitted effect of over 60% in size
#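 L3MBTL1 50 nM + b-AHA-H3(1-15)K9me1 75 nM, 30 min RT; compound added, 30 min RT; streptavidin donor/Ni-chelate acceptor beads 10 ug/mL each final, 30 min RT dark; AlphaScreen read.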
# HP1b chromo inh: HTS for Inhibitors of HP1-beta Chromodomain Interactions with Methylated Histone Tails; Chromobox protein homolog 1 (Homo sapiens), P83916; AlphaScreen HP1-beta / biotin-H3K9me3 peptide binding; Potency, µM (highest dose often 114 µM), inactives show at the top dose activity change, negative = inhibition, most hits filed as inhibitors; actives 0.56% (n = 390,000); AID 540317, 2011; also: nearly all actives have a fitted effect of over 70% in size
# Target sequence (P83916 whole entry, looked up): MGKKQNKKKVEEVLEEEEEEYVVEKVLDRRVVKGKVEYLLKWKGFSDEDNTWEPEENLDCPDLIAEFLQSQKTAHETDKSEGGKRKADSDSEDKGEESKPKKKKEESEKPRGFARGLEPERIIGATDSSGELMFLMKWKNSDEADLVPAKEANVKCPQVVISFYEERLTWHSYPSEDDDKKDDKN
#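 Compound inhibition of the preformed complex between 50 nM HP1-beta and 50 nM biotinylated H3K9me3 peptide was read by AlphaScreen. Buffer was PBS pH 7.4 with 0.01% Tween-20. Incubations ran 30 min at room temperature, with 10 ug/mL donor/acceptor beads.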
# PLK1 PBD inh: qHTS for Inhibitors of PLK1-PDB (polo-like kinase 1 - polo-box domain): Primary Screen. Potency, µM, for the others: max response, negative = inhibition, hits mostly inhibitors. actives 2.8% (n = 360,000). AID 720504, 2013. Plk1 PBD binding of FITC phosphopeptide, fluorescence polarization; also: series mostly up to about 57 µM; % is scaled to controls: 0 for no effect and ±100 for the full control effect; nearly all actives have a fitted effect of over 65% in size
# Active calls of the source: *; ? = inconclusive; . = not tested or not shown; ! = repeats disagree; [ ] = dose if it differs, or a comment. A selection: hits, their analogues and other compounds. The true share with any hit is near 6.9%. Calls follow the shape of the dose curve; as a rule, active = well fitted curve in the direction sought with a large enough effect; inconclusive = small, poorly fitted or top-dose-only effect, or another doubt; inactive = no such curve, though single readings can be large; an effect the other way counts as inactive or inconclusive. Potency is read from the fitted curve at half-maximal effect.
SMILES,VDR inhibitor,JMJD2A Tudor,BAZ2B inh,L3MBTL1 block,HP1b chromo inh,PLK1 PBD inh
C/C(CC(=O)N1CCN(C=O)CC1)=N\NC(=O)c1cccc([N+](=O)[O-])c1,6.2%,-14.4%,?,-10.1%,11.7%,-15.3%
C[N+]1(C)CCc2cc3c(cc2[C@H]1[C@@H]1OC(=O)c2c1ccc1c2OCO1)OCO3,-1.2%,25.1µM*!,?,4.4%,49.5%,-2.4%
O=[N+]([O-])c1ccc(N2CCCC2)c2ncccc12,-0.2%,-21.4%,?,.,20.5%,-9.5%
CC(=O)CC1CCCCN1 (configuration not stated),6.2%,.,.,.,.,.
CCCCCCC(=O)N/N=C/c1c(O)n(CCCC)c(=S)[nH]c1=O,2.5%,-24.1%,-10.8%,1.6%,39.7%,-10.0%
COc1ccc(OCC(=O)N2CCN(Cc3nc4cc([N+](=O)[O-])ccc4n3C)CC2)cc1,-17.4%,-29.2%,-11.9%,5.1%,-5.9%,29.9µM*
CS(=N)(=O)CC[C@H](N)C(=O)O (some centres not stated),5.0%,.,.,.,.,.
O=C1NC(=O)N(Cc2ccccc2)C(=O)/C1=C\C=C\c1ccco1,?,?,?,.,?,110.2%
CN1C(=O)C(=Cc2ccc(Sc3ccccc3)o2)C(=O)N(C)C1=O,?,-3.7%,-29.0%,-1.2%,27.4%,?
Cc1ccc(S(=O)(=O)Oc2ccccc2C=C2C(=O)N(C)C(=O)N(C)C2=O)cc1,?,0.0%,-0.3%,.,46.3%,6.7µM*
O=C1NC(=O)C(=Cc2ccc(-c3ccc(F)cc3O)o2)C(=O)N1,28.2µM*,?,56.2µM*,?,-16.3%,1.19µM*
CC(c1nc2ccccc2c(=O)[nH]1)N(C)CCOc1ccc(Cl)cc1 (configuration not stated),-8.9%,-14.6%,-13.6%,-6.3%,43.3%,-3.1%
CCc1nc(SC)ncc1C(=O)Nc1ccc(Cl)cc1C(=O)c1ccccc1,0.2%,-18.2%,-1.4%,.,28.4%,.
C[C@@]12CCC(OS(=O)(=O)O)C[C@@H]1CCC1C2CC[C@]2(C)C(=O)CCC12 (some centres not stated),-14.1%,.,.,.,.,.
O=C(NC1CCCCC1)c1cn(CCN2CCOCC2)c2cc(Cl)ccc2c1=O,-14.3%,.,.,.,.,.
Nc1nnc(Sc2ncccc2[N+](=O)[O-])s1,-23.3%,-13.9%,4.7%,.,26.4%,9.47µM*
CC(C)c1ccc(N2C(=O)NC(=O)/C(=C/c3cnc(-c4ccccc4)nc3)C2=O)cc1,35.5µM*,89.1µM*,?,-13.9%,-4.9%,11.9µM*
O=C(COc1ccccc1F)N1CCN(CCN2C(=O)c3cccc4cccc(c34)C2=O)CC1,-1.5%,-27.0%,-19.1%,-6.0%,1.9%,0.8%
CSc1ncc(Cl)c(C(=O)O)n1 (tested in a mixture with another compound),2.8%,79.4µM*,?,.,14.6%,-4.1%
O=C1NC(=O)N(Cc2ccccc2)C(=O)/C1=C/N1CCCc2ccccc21,?,?,?,?,6.5%,26.7µM*
O=C1NC(=O)N(Cc2ccccc2)C(=O)/C1=C/c1cnc(-c2ccccc2)nc1,25.1µM*,79.4µM*,-33.8%,.,-6.3%,6.7µM*
Cc1c(O)c(=O)ccn1C,-9.7%,15.8µM*,44.7µM*,4.3%,45.8%,-2.6%
O=C1CC(=O)N(Cc2ccccc2)C(=S)N1,-18.1%,-17.5%,-4.8%,.,-1.5%,-22.0%
O=C(CSC(=S)N1CCCC1)N/N=C/c1c(O)[nH]c(=S)[nH]c1=O,-11.3%,56.2µM*,.,-25.8%,33.1%,1.6%
CCOC(=O)C1C(C=C(C)C)C1(C)C (configuration not stated),-0.1%,.,.,.,.,.
SMILES,VDR inhibitor,JMJD2A Tudor,BAZ2B inh,L3MBTL1 block,HP1b chromo inh,PLK1 PBD inh
CCOc1cc(-c2ccc(N)c(OCC)c2)ccc1N,-29.7%,?,14.1µM*,?,8.91µM*,3.36µM*
COCCn1c(O)c(/C=N/NC(=O)CSC(=S)N2CCCC2)c(=O)[nH]c1=S,5.8%,89.1µM*,-0.8%,1.7%,37.2%,-10.9%
CCCCn1c(O)c(C(CC)=NCc2ccc3c(c2)OCO3)c(=O)[nH]c1=O,-8.5%,-22.6%,-34.7%,.,18.9%,-4.7%
O=C1Nc2ccccc2C1Cc1nc2ccccc2c(=O)n1-c1ccccc1 (configuration not stated),?,-19.9%[11.4 µM],79.4µM*,.,0.2%,21.2µM*
O=C(O)CN1C(=O)CN=C(c2ccccn2)c2cc(Cl)ccc21,9.9%,25.1µM*,50.1µM*,19.8%,48.9%,1.6%
CSc1ncc(/C=C2/C(=O)NC(=O)N(c3ccc(C(C)C)cc3)C2=O)cn1,?,?,-11.9%,4.1%,-15.1%,15µM*
CN(C)CCNC(=O)c1cccn(Cc2cccc(C(F)(F)F)c2)c1=O,?,-20.3%[11.4 µM],-21.6%,.,-8.5%,18.9µM*
O=C(COc1ccccc1)N1CCN(CCN2C(=O)c3cccc4cccc(c34)C2=O)CC1,-11.8%,-21.1%[11.4 µM],-7.2%,.,-6.1%,16.8µM*
C[C@]12CCC3C(CC[C@]4(O)CC(O)CC[C@@]34C=O)[C@]1(O)CCC2C1=CC(=O)OC1 (some centres not stated),7.6%,.,.,.,.,.
O=C1NC(=O)C(=Cc2ccc(-c3ccc(Cl)cc3)o2)C(=O)N1,?,?,?,11.6%,13.9%,0.67µM*
CCCN1CCc2cccc3c2[C@H]1Cc1ccc(O)c(O)c1-3,7.94µM*!,22.4µM*,.,.,15.8µM*,-10.9%
O=C(OC1CC2CCC(N2)C1C(=O)O)c1ccccc1 (configuration not stated),0.2%,89.1µM*,.,3.0%,15.7%,-10.1%
CC1Oc2cc3c(-c4c(O)cc(O)c5c(O)c6c(cc45)OC(C)C(C)C6=O)c(O)cc(O)c3c(O)c2C(=O)C1C (configuration not stated),79.4µM*,44.7µM*,31.6µM*,2µM*,?,26.7µM*
Nc1ncnc2c1ncn2[C@@H]1O[C@H](COP(=O)(O)CP(=O)(O)O)[C@@H](O)[C@H]1O,1.9%,79.4µM*,.,.,19.6%,-6.8%
CCOCCCNC(=O)c1c[nH]c2ccc(S(=O)(=O)N(C)c3ccc(Cl)cc3F)cc2c1=O,-0.2%,-23.2%,0.3%,.,49.5%,.
O=C(O)c1[nH]c(=O)[nH]c(=O)c1F,8.0%,7.08µM*,50.1µM*,17.0%,-1.2%,-7.0%
CC(C)N(CC[C@@](C(N)=O)(c1ccccc1)c1ccccn1)C(C)C,0.9%,.,.,.,.,.
COC(=O)c1ccccc1OC(=O)c1ccc(Br)o1,-2.6%,-9.4%,12.3%,3.2%[11.4 µM],50.3%,-10.5%
CN1C(=O)C(=Cc2ccc(N3CCOCC3)o2)C(=O)N(C)C1=S,-7.7%,-19.2%,?,-4.7%,-22.4%,65.1%
